Sampled rows, rich in hits. Any-hit rate of the full collection: about 5.5%.
CBFb RUNX1 block: CBF-beta/RUNX1 interaction disruption | Q01196+Q13951 | AlphaScreen CBFb-His/RUNX1-biotin binding, biochemical | Potency, µM (top dose mostly 59.8 µM), for the others: at the top dose activity, negative = inhibition, hits mostly inhibitors | 230,000 tested, under 10 active; note: % of control where 0% means no effect
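Read-out: AlphaScreen. Format: His-CBF-beta with biotinylated RUNX1 (30 nM each) preincubated 20 min, compound 15 min, Ni-chelate plus streptavidin beads 90 min; room temperature throughout.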
MBNL1 CUG block: MBNL1-poly(CUG) RNA binding inhibition; TR-FRET MBNL1-His/biotin-(CUG)12 binding, 665/545 ratio; Potency, µM (titrated, usually from 57.5 µM), for the others: top-dose activity change, negative = inhibition, actives largely listed as inhibitors; 280,000 compounds, 0.036% hits; Q9NR56; active = well fitted inhibition curve with a large enough effect in the signal ratio, with a control signal flat, not every such curve was filed as active; inconclusive = small, poorly fitted or top-dose-only effect, or effect the other way, or a change in a side signal; inactive = no such curve, though single readings can be large or run the other way; the % refers to the signal ratio; note: potency is the fitted concentration of half-maximal effect; % is set by controls: 0 for no effect and ±100 for the full control effect
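Inhibition of protein-RNA binding appears as loss of TR-FRET between terbium anti-His antibody on MBNL1-His and streptavidin-XL665 on biotin-(CUG)12. Activity is normalized to buffer-only and uninhibited-complex controls.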
RORg inh: inhibitors of mouse ROR gamma transcriptional activity. P51450. Drosophila S2 Gal4-RORgamma UAS-luciferase reporter, 20 h. Potency, µM (doses to about 53.6 µM), for inactives: top-dose activity change, negative = inhibition, actives largely listed as inhibitors. 310,000 compounds, 5.4% hits. AID 2551; note: potency is the fitted concentration of half-maximal effect; % is set by controls: 0 for no effect and ±100 for the full control effect; nearly all actives have a fitted effect of over 60% in size
Target sequence (P51450 whole entry, looked up, the tested form may be a part): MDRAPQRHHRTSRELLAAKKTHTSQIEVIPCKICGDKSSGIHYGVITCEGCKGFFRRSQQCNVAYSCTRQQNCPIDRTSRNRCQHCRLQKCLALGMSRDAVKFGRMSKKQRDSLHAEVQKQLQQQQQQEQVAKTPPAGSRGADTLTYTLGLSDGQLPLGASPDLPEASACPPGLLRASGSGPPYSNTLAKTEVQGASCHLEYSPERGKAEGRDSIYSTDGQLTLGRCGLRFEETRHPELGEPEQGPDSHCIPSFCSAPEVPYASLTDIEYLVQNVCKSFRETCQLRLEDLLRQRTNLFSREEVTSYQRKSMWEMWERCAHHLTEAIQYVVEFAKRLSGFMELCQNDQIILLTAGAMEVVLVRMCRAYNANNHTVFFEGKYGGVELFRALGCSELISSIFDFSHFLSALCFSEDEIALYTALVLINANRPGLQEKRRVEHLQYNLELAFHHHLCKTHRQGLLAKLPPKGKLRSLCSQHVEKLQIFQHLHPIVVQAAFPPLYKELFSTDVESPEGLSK
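Drosophila S2 cells stably expressing Gal4-DBD/mouse RORγ fusion under metallothionein promoter plus UAS-luciferase; compound 1 h, then 700 uM CuSO4 induction for 20 h at ambient temperature; inhibition read as reduced luminescence.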
VP16 counter: Gal4-VP16 reporter inhibition counter-screen | Drosophila S2 Gal4-VP16 UAS-luciferase, luminescence, 20 h | Potency, µM (highest dose often 53.6 µM), for inactives: at the highest dose activity, negative = inhibition, most hits filed as inhibitors | 310,000 compounds, 3.5% hits;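 note: Gal4-VP16 expression switched on by copper sulfate through the metallothionein promoter; potency is the fitted concentration of half-maximal effect; % is set by controls: 0 for no effect and ±100 for the full control effect; nearly all actives have a fitted effect of over 50% in size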
Six1-Eya2 blk: inhibitors of human Six1/Eya2 interaction; 360,000 compounds, 0.56% hits; AlphaScreen GST-Six1/His-Eya2 binding, biochemical; stronger effect = lower value; AID 651725; Q15475+O00167; activity change, % (test concentration not listed); in the data active = activity change below about -65%; inconclusive = mostly about -30% to -63%; note: % is set by controls: 0 for no effect and ±100 for the full control effect
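GST-Six1 + His-Eya2 (5X stock: 250/500 nM); Tris pH 8.0, 300 mM NaCl, 0.05% BSA, 0.02% Tween 20; GSH donor/Ni acceptor beads; 1 h 37 °C dark; AlphaScreen readout.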
CtBP-E1A blk: inhibitors of CtBP/E1A interaction; AlphaScreen GST-E1A/His-CtBP binding, 1536-well; stronger effect = lower value; activity change, % (test concentration not listed); 340,000 compounds, 0.49% hits; in the data active = activity change below about -65%; inconclusive = mostly about -30% to -63%; note: % is set by controls: 0 for no effect and ±100 for the full control effect
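Steps: dispense buffer (Tris pH 8.0, NaCl 300 mM, TCEP 1 mM, BSA, Tween 20); add 5X protein mix (GST-E1A, His-CtBP, 125 nM each); pin 23 nL compound; 2 h at 37 °C, dark; add 5X beads (50 ug/mL); 1 h; read.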
* = called active by the depositor; ? = inconclusive; / = not tested or not shown; ! = not confirmed by another sample. Unless noted, calls come from the whole dose curve; as a rule, active = well fitted curve in the direction sought with a large enough effect; inconclusive = small, poorly fitted or top-dose-only effect, or another doubt; inactive = no such curve, though single readings can be large; an effect the other way counts as inactive or inconclusive.

SMILES	CBFb RUNX1 block	MBNL1 CUG block	RORg inh	VP16 counter	Six1-Eya2 blk	CtBP-E1A blk
CCC(C(=O)Nc1cccnc1)c1ccccc1 (configuration not stated)	/	-9.3%	/	/	1.6	/
O=C(COC(=O)c1ccccn1)Nc1nc(-c2cccc([N+](=O)[O-])c2)cs1	-9.0%	?	12.6µM*	35.5µM*	-26.0	-27.4
COc1ccc(CCN(C)C2CCCN(C(=O)c3sccc3C)C2)cc1OC (configuration not stated)	/	-4.6%	-11.7%	-8.1%	-7.5	3.9
COc1ccc(CNCCC(c2ccc(OC(C)C)cc2)c2ccccc2OC)cc1 (configuration not stated)	/	-3.9%	?	?	-26.5	-12.2
C/C(Cc1ccccc1)=N\NC(=O)CNC(=O)c1ccccc1F	/	-2.0%	14.2%	-7.0%	9.9	-18.0
CN(CC(=O)Nc1ccc(F)c(F)c1F)C(=O)c1n[nH]c(=O)c2ccccc12	/	/	/	/	2.3	-1.9
CCCCc1ccc(NC(=O)OC)cc1	12.6%	-5.6%	-6.8%	0.2%	9.7	5.9
CCCN1C/C(=C/c2ccc3c(c2)OCO3)C(=O)/C(=C/c2ccc3c(c2)OCO3)C1	0.1%	?	-6.2%	1.5%	-7.2	1.6
Cc1onc(-c2c(F)cccc2Cl)c1C(=O)Nc1nnc(-c2ccccc2)s1	-2.9%	24.1%	14.1µM*	?	1.2	-6.8
Cc1ccc(NC(=S)N(CCN2CCOCC2)Cc2ccccc2F)cc1Cl	1.0%	-1.5%	10µM*	?	-4.1	4.2
CN1CCN(NC(=O)/C=C/c2ccc(Br)cc2)CC1	/	31.4%	9.7%	-10.4%	7.4	2.1
Cc1ccc(-n2c(=S)[nH]c3c(oc4ccccc43)c2=O)cc1C	-1.6%	9.0%	1.41µM*	1.78µM*	2.8	-10.7
Fc1ccc(-c2cc(-c3ccccc3)nc(-n3cccn3)n2)cc1	21.8%	-6.6%	1µM*	?	3.5	9.9
O=C(CN1CC(c2ccccc2)CC1=O)N/N=C/c1cc(Br)ccc1O (configuration not stated)	-6.6%	26.8%	4.47µM*	3.16µM*	-84.3*	-89.8*
CNC1=C(Br)C(=O)c2ccncc2C1=O	-17.6%	/	2.24µM*	5.62µM*	/	/
C=C1C=CS(=O)(=O)N(Cc2ccccc2)C1	3.5%	/	?	?	/	/
Cc1ccc(-c2c(C(=O)N/N=C/c3sccc3C)nnn2-c2nonc2N)cc1	/	7.2%	4.47µM*	5.62µM*	-6.0	/
O=C(C1CCC(=O)N(C2CCCC2)C1)N1CCN(c2ccccc2Cl)CC1 (configuration not stated)	/	-7.9%	11.2%	-3.1%	6.0	-5.6
Cc1ccc(-n2c(=S)[nH]c3nc4c(cc3c2=O)COC(C)(C)C4)cc1	5.9%	-1.4%	3.55µM*	?	-0.9	-3.0
C(=N\Nc1nc2ccccc2[nH]1)/C1CCCCC1	?	4.0%	11.2µM*	?	-16.3	-1.0
CC(C)(C)c1ccc(OCCCC(=O)Nc2nnc(C3CC3)s2)cc1	/	/	/	/	4.9	-3.4
COc1cccc(-c2csc(N3CCN(C(=S)Nc4cccc(C)c4)CC3)n2)c1	-19.8%	7.5%	7.08µM*	3.16µM*	-15.7	/
C=CCN1C(=O)C(CC(C)C)NC1=S (configuration not stated)	-7.4%	/	-28.8%	-17.2%	/	/
CCCCCCCCC/C(=N\O)c1ccccn1	-12.4%	4.5%	3.55µM*	11.2µM*	2.4	10.0
COc1cccc(NC(=O)N2CCN(c3nc(-c4cccc(OC)c4)cs3)CC2)c1	-19.2%	-10.4%	-0.7%	-8.7%	-23.5	/
O=C(CCCc1c[nH]c2ccccc12)Nc1ccc2ccccc2c1	-0.5%	65.4%	?	-3.3%	-2.6	-4.5
Fc1cccc(/C=N/Nc2nc3ccccc3[nH]2)c1	-11.3%	5.2%	10µM*	?	0.4	-0.8
Cn1nc(C(=O)Nc2c(-c3ccccc3)nc3sccn23)c2ccccc2c1=O	-7.3%	-3.9%	10µM*	?	-3.5	0.2
